In PubChem BioAssay AID2391 (Southern Research Specialized Biocontainment Screening …, 2010):
The whole screen tested about 310,000 compounds, of which about 410 (0.13%) were called active. Another 2% or so got no clear call; they are omitted. No rule for the calls is given here. A selection follows. Measured potencies and affinities stand elsewhere.

assay: RSV antiviral activity via CPE protection, HEp-2 cells, primary 10 µM value included (AID 2391); conditions: RSV-induced CPE inhibition, at 10 µM, active compounds read high

CPE inhibition, inactive:
C/C=C/C(=O)Nc1nnc(-c2ccccc2C)s1 0.32%, CCOc1cccc(C(=O)Nc2ccccc2C(=O)N2CCN(C)CC2)c1 -0.42%, CC(CC(=O)Nc1nccs1)c1ccccc1 (configuration not stated) -0.09%, O=C(c1cccc(S(=O)(=O)N2CCc3ccccc32)c1)N1CCc2ccccc2C1 7.22%, COc1cc2c(cc1OC)CN(C(=O)c1cccc(S(=O)(=O)N(C)C)c1)CC2 1.79%, O=C(C1CC(=O)N(c2ccc(F)cc2)C1)N1CCOCC1 (configuration not stated) 3.24%, Cn1c(O)c(/C=C2\C=Nc3ccccc32)sc1=Nc1ccc(C(=O)O)cc1 1.42%, C/C(=N\NC(=O)c1ccc(NS(=O)(=O)c2cccs2)cc1)c1ccncc1 3.91%, C/C(=N\NC(=O)c1ccc(NS(=O)(=O)c2cccs2)cc1)c1ccccc1 -0.3%, CC(C)=CCCC(C)CN1CCC(n2nccc2NC(=O)c2ccc3c(c2)OCO3)CC1 (configuration not stated) -0.22%, O=C(CCCn1c(=O)c2sccc2n(Cc2ccc(F)cc2)c1=O)NCc1ccco1 -0.44%, N#Cc1ccccc1Cn1c(=O)n(Cc2ccc(C(=O)NCc3ccco3)cc2)c(=O)c2sccc21 2.1%, O=C(NCc1ccco1)c1ccc2c(=O)n(-c3ccccc3)c(=O)n(Cc3cccc(F)c3)c2c1 0.67%, O=C(NCc1ccco1)c1ccc(Cn2c(=O)c3ccccc3n(Cc3cccc(F)c3)c2=O)cc1 4.05%, N#Cc1ccccc1Cn1c(=O)n(Cc2ccc(C(=O)NCc3ccco3)cc2)c(=O)c2ccccc21 2.54%, COCCCNC(=O)c1ccc(Cn2c(=O)c3ccccc3n(Cc3ccccc3C)c2=O)cc1 1.4%, COCCCNC(=O)c1ccc(Cn2c(=O)c3ccccc3n(Cc3cc(C)ccc3C)c2=O)cc1 1.91%, O=C(NCc1ccco1)c1ccc(Cn2c(=O)c3ccccc3n(Cc3cccc(Cl)c3)c2=O)cc1 18.6%, CCN1CCCC1CNC(=O)Cn1ncc2c(=O)oc3ccc(C)cc3c21 (configuration not stated) 2.08%, Cc1ccccc1/C=N\NC(=O)c1ccc(Cn2cccn2)o1 1.85%, O=c1nc2ccccc2c2n1CC(CN1CCN(c3ccc(F)cc3)CC1)N2 (configuration not stated) -0.72%, CCCOc1ccccc1C1NC(=O)NC(C)=C1C(=O)OCCOCC (configuration not stated) -0.41%, CCC(C)c1ccccc1NC(=S)Nc1cccnc1 (configuration not stated) 3.94%, Cc1ccc(N2C(=O)N(C(C)C)C(C)(C)CC2(C)O)cc1 (configuration not stated) 2.14%, O=C(c1cccc(Cl)c1)C1CCCN(C(=O)c2ccoc2)C1 (configuration not stated) -0.58%, O=c1cc(-c2ccc(O)cc2)oc2c(C3O[C@H](CO)[C@@H](O)[C@H](O)[C@H]3O)c(O)cc(O)c12 (some centres not stated) -1.94%, O=c1cc(-c2ccc(O)c(O)c2)oc2cc(O)c(C3OC(CO)C(O)C(O)C3O)c(O)c12 (configuration not stated) 0.47%, COc1ccc(OC)c(NC2c3ncccc3C(=O)N2Cc2ccco2)c1 (configuration not stated) 6.51%, COc1cc(NC2c3ncccc3C(=O)N2Cc2ccco2)cc(OC)c1 (configuration not stated) 9.47%, O=C1c2cccnc2C(Nc2ccccc2Br)N1Cc1ccco1 (configuration not stated) 4.55%, O=C1c2cccnc2C(Nc2cccc(F)c2)N1Cc1ccco1 (configuration not stated) 12%, CCCOc1ccc(CN(C(=O)c2cccc(OC)c2)C2CCS(=O)(=O)C2)cc1 (configuration not stated) 0.38%, CC(O)CNc1nc2ccccc2n1CC(=O)NCC(F)(F)F (configuration not stated) 0.4%, O=C(Oc1ccc(C(=S)N2CCOCC2)cc1)c1ccc([N+](=O)[O-])cc1[N+](=O)[O-] 1.71%, O=C(COc1ccc(F)cc1Cl)Nc1ccc(S(=O)(=O)Nc2nccs2)cc1 -1.6%, CC(C)(C)c1cc(CNC2CS(=O)(=O)C[C@@H]2O)cc(C(C)(C)C)c1O (some centres not stated) 0.68%, Cc1cc(Nc2cccc(Cl)c2)c2ccccc2n1 11%, COC(=O)c1cccc(Nc2nc3ccccc3nc2C)c1 7.1%, CCOc1ccc(-c2c(C(=O)N/N=C/C3CC=CCC3)nnn2-c2nonc2N)cc1 (configuration not stated) 0.26%, CC1=NOC2(C1)N(C)c1ccccc1C2(C)C (configuration not stated) -0.95%, CN1c2ccccc2C(C)(C)C12CC(CCl)=NO2 (configuration not stated) 0.62%, CN1c2ccccc2C(C)(C)C12CC(c1ccc(Cl)c(S(=O)(=O)N3CCCC3)c1)=NO2 (configuration not stated) 3.21%, CCN(CC)S(=O)(=O)c1ccc(C2=NOC3(C2)N(C)c2ccccc2C3(C)C)cc1 (configuration not stated) 49.6%, COC(=O)COc1ccc(S(=O)(=O)NCc2ccc3c(c2)OCO3)cc1C 1.14%, CCCC[C@@H]1CNCCN1CCc1cccc2ccccc12 -0.31%, Cc1cccc(NS(=O)(=O)c2ccc(C(=O)NCC3CCCO3)cc2)c1C (configuration not stated) 2.28%, CN(C)c1nc(C(N)=O)nc(N2CCOCC2)n1 0.62%, Cc1cc(C)n(CCCNC(=O)CN(C)S(=O)(=O)c2ccc(Cl)cc2)n1 -0.89%, Cc1ccc(-c2nc(CSCC(=O)N3CCCC3)c(C)o2)cc1 20.2%, Cc1oc(-c2ccccc2Cl)nc1CSCC(=O)O 2.04%, CC(=O)c1ccc(Nc2nc(=O)c3cccnc3s2)cc1 -0.53%, Cc1ccc(Nc2nc(=O)c3cccnc3s2)cc1 4.1%, O=c1nc(Nc2ccc(OCc3ccccc3)cc2)sc2ncccc12 43.1%, CC(=O)c1cccc(Nc2nc(=O)c3cccnc3s2)c1 -1.05%, O=C(O)CSc1nnc(COc2ccc(Br)cc2)n1-c1ccccc1 1.47%, COC(=O)c1sccc1S(=O)(=O)N1CCCC(N(C)CCc2ccccn2)C1 (configuration not stated) -0.75%, Cc1ccc(N(CCCCN2C(=O)c3ccccc3C2=O)C(=O)c2ccc(Cl)s2)cc1 44.1%, CCN(C(=O)c1cc2ccccc2oc1=O)c1ccccc1 0.2%, O=C1c2ccccc2C(=O)N1CCCCN(C(=O)c1ccc(Cl)s1)c1ccc(Cl)cc1 42.2%, O=C1c2ccccc2C(=O)N1CCCCN(C(=O)c1cccc([N+](=O)[O-])c1)c1ccc(Cl)cc1 60.5%, O=C(c1cc2ccccc2oc1=O)N(c1ccc(Cl)cc1)C1C=CS(=O)(=O)C1 (configuration not stated) 1.15%, O=C1c2ccccc2C(=O)N1CCCCN(C(=O)c1cc([N+](=O)[O-])cc([N+](=O)[O-])c1)c1ccc(Cl)cc1 46.5%, CN(Cc1ccccc1)C(=O)N[C@@H](Cc1ccccc1)C(=O)O 0.64%, COc1cccc(CCc2nnc(CCC(=O)NC(C)c3c(C)nn(C)c3C)o2)c1 (configuration not stated) 0.66%, COc1ccc(OC)c(CN2CCN(C(=O)c3ccc(F)cc3)CC2)c1 2.45%, CC(C)Cc1nnc(NC(=O)CCC(=O)Nc2ccccc2F)s1 1.44%, Nc1ccc(-c2nc3ccc(N)cc3s2)cc1 -1.51%, Nc1ccc(-c2nc3ccc(C(=O)O)cc3s2)cc1 -1.01%, CCc1n(CC(O)COCC2CC=CCC2)c2ccccc2[n+]1C (configuration not stated) 0.73%, O=C(NCc1ccc(F)cc1Cl)C1CCN(S(=O)(=O)N2CCCCC2)CC1 4.02%, Cc1ccc(S(=O)(=O)N(C)C)cc1NC(=O)COC(=O)CCC1CCCCC1 -0.99%, Cc1ccc(C)c(NC(=O)CN(C)C(=O)c2ccc(-c3cccc(C(F)(F)F)c3)o2)c1 0%, Clc1ccc(OCc2cn3ccccc3n2)c2ncccc12 4.9%, Cc1cccc2nc(COc3ccc4ccccc4c3Br)cn12 8.72%, CCn1c(CNS(=O)(=O)c2ccc(Br)cc2)n[nH]c1=S 0.55%, Cc1[nH]c2ccccc2c1/C=N/NC(=O)c1cccc([N+](=O)[O-])c1 1.07%, Cc1[nH]c2ccccc2c1/C=N/Nc1ccc([N+](=O)[O-])cc1S(=O)(=O)Nc1ccc(Cl)cc1 1.27%, C=CCc1cc(Cl)ccc1OCCCNC(C)CC (configuration not stated) 0.05%, CSc1ccc(/C=C(/NC(=O)c2ccc(C)cc2)C(=O)Nc2cccc(C)c2)cc1 2.91%, O=C(O)c1cccc(COc2ccccc2Cl)c1 1.88%, COc1ccc(OCc2cccc(C(=O)O)c2)cc1 0.64%, COc1cc(CO)ccc1Oc1nc2ccccc2n2cnnc12 2.05%, O=C1c2cccnc2C(Nc2ccc(Cl)cc2)N1Cc1cccs1 (configuration not stated) 46.8%, O=C1c2cccnc2C(Nc2ccc(F)c(Cl)c2)N1Cc1cccs1 (configuration not stated) 18%, Cc1ccc(NC2c3ncccc3C(=O)N2Cc2cccs2)cc1C (configuration not stated) 13.8%, Cc1ccc(NC2c3ncccc3C(=O)N2Cc2cccs2)cc1 (configuration not stated) 8.2%, CCOC(=O)CNC(=O)c1ccc2[nH]c3ccccc3c2c1 2.11%, CCCn1c(SCC(=O)c2cc(OC)ccc2OC)nnc1-c1ccco1 1.5%, CCOc1ccc(C(c2c(O)nc(SC)[nH]c2=O)c2c(O)nc(SC)[nH]c2=O)cc1 1.1%, CCOC(=O)Cc1csc(NC(=O)C(NC(=O)C2CCCCC2)C(C)C)n1 (configuration not stated) 3.52%, O=[N+]([O-])c1cccc(-c2csc(Nc3ccccc3)n2)c1 0.52%, COc1ccccc1Nc1nc(-c2cccnc2)cs1 7.69%
